Sm TGR inh: qHTS Assay for the Inhibitors of Schistosoma Mansoni Peroxiredoxins; Schistosoma mansoni thioredoxin glutathione reductase (TGR), Q962Y6; purified TGR, DTNB reduction, TNB absorbance 405 nm; Potency, µM (doses to about 114 µM), without a hit: at the top dose activity change, negative = inhibition, hits mostly inhibitors; 360,000 tested, 3% active; AID 485364, 2010; also: nearly all actives have a fitted effect of over 60% in size
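Kinetic colorimetric format: TGR-catalysed, NADPH-driven DTNB reduction monitored via TNB absorbance. Enzyme dispensed at 20 nM; compound exposure 15 min at room temperature before reaction start.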
RE007 growth inh: qHTS Assay for Inhibitors of the HIV-1 protein Vpr; S. pombe RE007 Vpr strain, BacTiter-Glo ATP luminescence, 24 h; 360,000 tested, 0.21% active; Potency, µM (titrated, usually from 92.2 µM), for the others: top-dose activity change, negative = less growth, hits mostly inhibitors; active = well fitted falling curve with a large enough effect; inconclusive = small, poorly fitted or top-dose-only effect; inactive = no such curve, though single readings can be large or run the other way; also: nearly all actives have a fitted effect of over 50% in size
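Fission yeast RE007 carrying one integrated HIV-1 vpr copy, seeded at OD 0.01 in PMG+AL medium with 23 nL pinned compound. Grown 24 h at 30 degrees; viability read by BacTiter-Glo luminescence after 5 min.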
Tb PYK inh: qHTS of Trypanosoma Brucei Inhibitors; Potency, µM (doses to about 76.8 µM), for the others: at the top dose activity, negative = inhibition, usual class: inhibitors; 410,000 tested, 0.12% active; TbPYK enzyme, Kinase-Glo Plus ATP luminescence, 45 min; AID 624173, 2012; pyruvate kinase (Trypanosoma brucei), Q57TT1; also: nearly all actives have a fitted effect of over 50% in size
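Activity of T. brucei pyruvate kinase was followed by Kinase-Glo Plus luminescence after the enzyme reacted 45 min at room temperature with 130 uM ADP (final) and substrate. Test compounds were added before ADP at multiple concentrations.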
FMDV antiviral: High Throughput Screening for Foot and Mouth Disease Virus Antivirals | 410,000 tested, 1.2% active | Potency, µM (top dose mostly 57.9 µM), inactives show at the top dose activity change, negative = inhibition, actives largely listed as inhibitors | FMDV antiviral cell-based qHTS; calls by dose curve; tested in HEK293T cells; also: read-out not given here; nearly all actives have a fitted effect of over 45% in size
* marks the source's active call; other numbers are inactive results; ? = inconclusive; nt = not tested or not shown; [ ] = another dose, or the depositor's remark. A selection: hits, their analogues and other compounds. The true share with any hit is near 3.7%. Unless noted, calls follow the shape of the dose curve; as a rule, active = well fitted curve in the direction sought with a large enough effect; inconclusive = small, poorly fitted or top-dose-only effect, or another doubt; inactive = no such curve, though single readings can be large; an effect the other way counts as inactive or inconclusive. % is scaled to controls: 0 for no effect and ±100 for the full control effect; potency is read from the fitted curve at half-maximal effect.

SMILES | Sm TGR inh | RE007 growth inh | Tb PYK inh | FMDV antiviral
Cc1c(C(=O)N(C)Cc2nccs2)sc2ncnc(NCC3CCCO3)c12 (stereo not drawn) | nt | nt | nt | -19%
COC(=O)C1=C(C)N(c2ccc(OC)cc2)C(=O)/C1=C\c1cccs1 | -11% | 5% | -1% | 0%
COc1ccccc1N1C(=O)C=C(Sc2nc(C)cc(C)n2)C1=O | 1µM* | 9% | 5µM* | ?
CC#CCN(Cc1ccco1)C(=O)c1ccc(OC2CCN(Cc3ccccn3)CC2)cc1 | 79µM* | -15% | 4% | -3%
COc1cc(-c2nc3ccccn3c2/N=C/c2cc(OC)c(O)cc2Cl)ccc1O | 25µM* | ? | -9% | 7%
Cn1cc(Br)c(C(=O)NNC(=O)c2cccc(Br)c2)n1 | 35µM* | -4% | 2% | 15%
O=C(Nc1nc(-c2ccco2)c(-c2ccco2)s1)c1cnccn1 | 14µM* | -5% | 6% | -15%
COCc1c(C(=O)OCC(=O)c2c(N)n(CC(C)C)c(=O)n(C)c2=O)oc2ccccc12 | 6% | -1% | -1% | 32µM*
COC(=O)c1cn[nH]c1NC(=S)Nc1ccccc1C | 45µM* | 7% | -15% | 0%
Cc1ccc(OCC(=O)Nc2ccc(C(=O)OCc3cc(=O)n4ccsc4n3)cc2)cc1C | -3% | nt | 1% | 35µM*
CCCCCCCCCCCCCCCC(=O)O[C@H]1[C@@H](O)[C@@H](O)[C@@H]([C@H](NC(=O)[C@@H]2C[C@@H](CCC)CN2C)[C@H](C)Cl)O[C@@H]1SC | nt | nt | 5% | nt
COc1cccc(NC(=O)c2oc3ccc(S(=O)(=O)N4CCCCCC4)cc3c2C)c1 | 5% | nt | 0% | -21%
COc1ccc(CCNC(=O)Cn2nc(-c3ccc(Cl)cc3)ccc2=O)cc1OC | 0% | nt | -7% | -28%
Cc1ccccc1NC(=O)c1ccc([N+](=O)[O-])o1 | -36% | -29% | 0% | -30%
Cc1noc(C)c1-c1nc(Nc2ccncc2)c2ccccc2n1 | nt | nt | nt | -11%
CCOC(=O)Cc1csc(NC(=O)NC2(C(F)(F)F)Oc3ccc(Cl)cc3O2)n1 (stereo not drawn) | ? | 7% | -10% | -25%
COc1ccc(C(=O)c2ccccc2)c2c(O)ccc(C(=O)c3ccccc3)c12 | -8% | -9% | -2% | 13µM*
c1ccc(Cn2c(SCc3nc4ccccc4s3)nnc2-c2ccco2)cc1 | 13µM* | -13% | 28µM* | ?
CCS(=O)(=O)c1ncc(Cl)c(C(=O)NCc2ccccc2)n1 | 32µM* | nt | 2% | ?
CC(=O)NCCNC(=O)c1ccc2c(=O)n(CCc3ccccc3)c(=O)[nH]c2c1 | -1% | nt | 1% | 30%
Cc1ccc(N2CC(NC(=O)c3ccccc3C(F)(F)F)CC2=O)cc1C (stereo not drawn) | 7% | nt | 3% | -21%
Clc1ccc(OCc2nnc(SCCN3CCCCC3)n2Cc2ccco2)cc1 | 25µM* | -11% | -2% | -11%
CC1(OC(=O)CCc2ccccc2)C(=O)C=C2C=C(c3ccc(C#N)cc3)N(Cc3ccco3)C=C2C1=O (stereo not drawn) | 35µM* | -6% | 1% | 13%
CCCCCn1c(CN2CCN(c3ccc(OC)cc3)CC2)nc2c1c(=O)[nH]c(=O)n2C | 3% | nt | -6% | 0%
O=C1NC(=O)/C(=C\c2ccc(N3CCOCC3)o2)N1 | 8.9µM* | 1% | -28% | 7%
SMILES | Sm TGR inh | RE007 growth inh | Tb PYK inh | FMDV antiviral
O=C1NC(=O)N(Cc2ccc(F)cc2)C(=O)/C1=C\C=C\c1ccco1 | 7.9µM* | 2% | -12% | 28µM*
O=C(CSc1nnc(COc2ccccc2F)n1-c1ccccc1)NCc1ccco1 | 40µM* | 5% | -17% | -3%
COc1cc(=O)n2c(c1C(=O)N1CCc3ccccc3C1)CCN(Cc1ccc(CO)o1)CC2 | nt | nt | nt | 3%
CSc1ccc(CN(C)C(=O)c2cc(=O)c3ccccc3o2)cc1 | 0% | 4% | 0% | 17%
O=C(Cc1cccs1)N/N=C\c1ccc([N+](=O)[O-])s1 | ? | -11% | -1% | 22%
CCCCS(=O)(=O)c1oc(-c2ccc(F)cc2)nc1S(=O)(=O)c1ccc(C)cc1 | 3.2µM* | nt | 8% | 28µM*
c1ccc(CNc2nc(CN3CCOCC3)nc3scc(-c4ccccc4)c23)cc1 | 1% | 10% | 1% | -3%
CC(=O)OC1CC2C(C)(C)C(=O)C=C[C@]2(C)C2CC[C@]3(C)C(=CC(=O)OC3c3ccoc3)[C@]12C (stereo partly drawn) | nt | nt | nt | 25µM*
